We go through 8 molecules from PubChem BioAssay (NCI).

SMILES strings stand for the structures. About 83,000 compounds went through this panel and 20% of them were active in at least one assay; those are over-represented in the sample as a whole.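 48-hour exposure, single concentration, 96-well plates; percent growth endpoint where 0 means no net growth. Active: below 10.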 A number with no mark means an inactive call. Calls of active or inactive are those of the source.

Among the test systems are DU-145 prostate; K-562 leukemia; MALME-3M melanoma; MDA-MB-231 breast; RXF 393 renal; SF-268 CNS; SF-295 CNS; SF-539 CNS; UACC-257 melanoma; M14 melanoma; HCT-15 colon; HT29 colon; SNB-75 CNS; SNB-19 CNS; U251 CNS; PC-3 prostate; SK-MEL-5 melanoma; UACC-62 melanoma; LOX IMVI melanoma; SK-MEL-28 melanoma.
What all share (test): NCI-60 one-dose screen, 48 h (100 = growth as untreated, 0 = no growth, -100 = all killed)
Conditions in all cases: 10 µM unless noted

For `C=CCn1c(SCC(=O)NCc2cc(C)c(O)c(C)c2)nc2ccc(Cl)cc2c1=O`, the growth with DU-145 prostate is 105%; in the assay on K-562 leukemia, 58.6%; with MALME-3M melanoma, 98.8%; with MDA-MB-231 breast, 111%; in the assay on RXF 393 renal, 98.6%; in the assay on SF-268 CNS it was 99.2%. Also, the growth is 91.1% in the assay on SF-295 CNS; 101% with SF-539 CNS; 102% in the assay on UACC-257 melanoma; 115% with M14 melanoma; 95.6% in the assay with HCT-15 colon; 102% in the assay with HT29 colon. The growth is 67.5% in the assay with SNB-75 CNS; 99.7% in the assay on SNB-19 CNS; 102% with U251 CNS; 96.1% in the assay with PC-3 prostate; 93.2% in the assay with SK-MEL-5 melanoma; 81.9% in the assay with UACC-62 melanoma. Also, the growth in the assay on LOX IMVI melanoma was 100%; in the assay on SK-MEL-28 melanoma it was 109%.
In the case of `O=C1COCCN1c1ccc(Nc2nc(Cl)nc(OCc3cn(Cc4ccccc4)nn3)n2)cc1`, the growth in the assay with DU-145 prostate was 90.5%; in the assay on K-562 leukemia, 33.2%; with MALME-3M melanoma, 96.1%; in the assay on MDA-MB-231 breast, 95.4%; in the assay on RXF 393 renal it was 90.7%; with SF-268 CNS, 80.9%. The growth in the assay with SF-295 CNS was 102%; in the assay on SF-539 CNS, 98.2%; in the assay on UACC-257 melanoma, 84.4%; in the assay with M14 melanoma it was 76.1%; in the assay with HCT-15 colon, 93.3%; with HT29 colon, 90.8%. Also, the growth in the assay with SNB-75 CNS is 101%; in the assay on SNB-19 CNS, 90.3%; in the assay with U251 CNS it was 83.4%; with PC-3 prostate it was 89.4%; with SK-MEL-5 melanoma, 95.8%; in the assay with UACC-62 melanoma it was 92.2%. The growth in the assay on LOX IMVI melanoma was 75.7%; in the assay on SK-MEL-28 melanoma it was 101%.
In the case of `Cc1cc(N)c2cc(NC(=O)/C=C\c3ccccc3Cl)ccc2n1`, the growth in the assay with DU-145 prostate was -92.8% (active); with K-562 leukemia it was -31.9% (active); in the assay with MALME-3M melanoma, -76.2% (active); in the assay on MDA-MB-231 breast it was -87.1% (active); in the assay on RXF 393 renal, -78.2% (active); in the assay on SF-268 CNS it was -76.6% (active). Also, the growth is -80.4% (active) in the assay with SF-295 CNS; -91.3% (active) with SF-539 CNS; -49.2% (active) in the assay on UACC-257 melanoma; -70.9% (active) with M14 melanoma; 10.9% with HCT-15 colon; -64.4% (active) in the assay on HT29 colon. Besides, the growth is -90.8% (active) with SNB-75 CNS; -86.3% (active) in the assay with SNB-19 CNS; -85.9% (active) with U251 CNS; -91.5% (active) with PC-3 prostate; -94.9% (active) with SK-MEL-5 melanoma; -80.9% (active) in the assay on UACC-62 melanoma. The growth in the assay with LOX IMVI melanoma was -75.1% (active); with SK-MEL-28 melanoma, -96.1% (active).
As for `CCN1C(=O)N(CC)C2C1NN=c1s/c(=C\c3ccc(Cl)cc3Cl)c(=O)n12` (stereo not given), the growth with DU-145 prostate is 6% (active); in the assay on K-562 leukemia, -83.7% (active); with MALME-3M melanoma it was 50.4%; with MDA-MB-231 breast, 12.4%; in the assay with RXF 393 renal, 61.1%; in the assay on SF-268 CNS it was 42.3%. Also, the growth in the assay with SF-295 CNS was 12.8%; in the assay with SF-539 CNS it was -12.6% (active); in the assay with UACC-257 melanoma, 68.6%; with M14 melanoma, 13.8%; in the assay on HCT-15 colon it was 9.51% (active); in the assay on HT29 colon, 2.8% (active). Moreover, the growth in the assay on SNB-75 CNS is 19.7%; with SNB-19 CNS, 27.9%; in the assay with U251 CNS it was 11%; in the assay with PC-3 prostate, 24.6%; in the assay on SK-MEL-5 melanoma, -20.8% (active); with UACC-62 melanoma, 28.9%. Also, the growth with LOX IMVI melanoma was 18.3%; with SK-MEL-28 melanoma it was 66.1%.
In the case of `Cc1ccc(S(=O)(=O)N2CCCC2CO)cc1` (stereo not given), the growth with DU-145 prostate was 104%; in the assay with K-562 leukemia, 114%; in the assay on MALME-3M melanoma it was 83.8%; in the assay on MDA-MB-231 breast, 100%; in the assay on RXF 393 renal, 103%; in the assay on SF-268 CNS, 101%. In addition, the growth with SF-295 CNS was 112%; in the assay on SF-539 CNS it was 94.4%; with UACC-257 melanoma, 107%; in the assay on M14 melanoma, 95.1%; in the assay with HCT-15 colon, 95%; with HT29 colon it was 88.5%. Further, the growth was 68.1% in the assay with SNB-75 CNS; 98.9% with SNB-19 CNS; 98.1% in the assay on U251 CNS; 75.6% with PC-3 prostate; 98.4% in the assay on SK-MEL-5 melanoma; 104% with UACC-62 melanoma. In addition, the growth in the assay on LOX IMVI melanoma is 86.3%; with SK-MEL-28 melanoma it was 163%.
`Cc1nc2sc(C(=O)Nc3cccc(Cl)c3C)c(N)c2cc1C(=O)c1ccccc1`: the growth is 11% with DU-145 prostate; 13.5% in the assay on K-562 leukemia; 25% in the assay with MALME-3M melanoma; 39% in the assay on MDA-MB-231 breast; 3.56% (active) with RXF 393 renal; 29.2% with SF-268 CNS. Also, the growth with SF-295 CNS was 1.83% (active); with SF-539 CNS, -7.44% (active); in the assay on UACC-257 melanoma it was 63.3%; with M14 melanoma it was 6.11% (active); with HCT-15 colon, 9.29% (active); in the assay with HT29 colon it was 3.07% (active). Moreover, the growth was 7.46% (active) in the assay on SNB-75 CNS; 12.7% in the assay on SNB-19 CNS; 15.6% in the assay on U251 CNS; 6.12% (active) in the assay on PC-3 prostate; 9.08% (active) in the assay on SK-MEL-5 melanoma; 17% with UACC-62 melanoma. The growth in the assay on LOX IMVI melanoma is 35.8%; in the assay on SK-MEL-28 melanoma, 42.7%.
With `COc1ccc(-c2nnc(-c3ccc4c(c3)nc(-c3ccncc3)n4C3CCCCC3)o2)cc1`, the growth in the assay on DU-145 prostate was 68.5%; in the assay with K-562 leukemia it was 43.3%; with MALME-3M melanoma it was 82%; with MDA-MB-231 breast, 63.8%; in the assay with RXF 393 renal it was 69.7%; in the assay with SF-268 CNS, 66.7%. Further, the growth in the assay with SF-295 CNS was 67.7%; with SF-539 CNS, 70.3%; in the assay with UACC-257 melanoma, 77.6%; in the assay with M14 melanoma, 70.5%; with HCT-15 colon, 53.6%; in the assay on HT29 colon, 53%. Further, the growth in the assay on SNB-75 CNS was 72.2%; in the assay with SNB-19 CNS, 89.4%; with U251 CNS, 59.7%; in the assay on PC-3 prostate, 49.7%; in the assay on SK-MEL-5 melanoma it was 17.2%; with UACC-62 melanoma, 68.3%. Besides, the growth in the assay with LOX IMVI melanoma was 72.5%; in the assay with SK-MEL-28 melanoma, 94.6%.
For the molecule `COc1ccc(C(c2cc(OC)c(OC)c(OC)c2)N2CCN(c3ccccc3)CC2)cc1` (stereo not given), the growth is 113% in the assay on DU-145 prostate; 41.6% in the assay on K-562 leukemia; 99.7% with MALME-3M melanoma; 92.3% with MDA-MB-231 breast; 96.2% with RXF 393 renal; 95.8% with SF-268 CNS. The growth with SF-295 CNS is 92.3%; with SF-539 CNS it was 94.4%; with UACC-257 melanoma, 81.3%; with M14 melanoma, 76.3%; with HCT-15 colon, 67.6%; in the assay with HT29 colon it was 63.5%. The growth in the assay with SNB-75 CNS is 90.2%; in the assay on SNB-19 CNS, 84.1%; in the assay on U251 CNS, 96.4%; in the assay on PC-3 prostate, 73.3%; in the assay on SK-MEL-5 melanoma, 85.2%; in the assay on UACC-62 melanoma, 55.2%. Further, the growth in the assay with LOX IMVI melanoma is 87.3%; in the assay on SK-MEL-28 melanoma it was 84.5%.
